{"source": "ChEMBL document CHEMBL1961873", "about": "“Compounds: GSK PKIS; Assays: Nanosyn kinase panel” (2012)", "data": [{"target": "T1, Serine/threonine-protein kinase DCLK2 (Homo sapiens) (UniProt Q8N568)", "T1 sequence (whole entry)": "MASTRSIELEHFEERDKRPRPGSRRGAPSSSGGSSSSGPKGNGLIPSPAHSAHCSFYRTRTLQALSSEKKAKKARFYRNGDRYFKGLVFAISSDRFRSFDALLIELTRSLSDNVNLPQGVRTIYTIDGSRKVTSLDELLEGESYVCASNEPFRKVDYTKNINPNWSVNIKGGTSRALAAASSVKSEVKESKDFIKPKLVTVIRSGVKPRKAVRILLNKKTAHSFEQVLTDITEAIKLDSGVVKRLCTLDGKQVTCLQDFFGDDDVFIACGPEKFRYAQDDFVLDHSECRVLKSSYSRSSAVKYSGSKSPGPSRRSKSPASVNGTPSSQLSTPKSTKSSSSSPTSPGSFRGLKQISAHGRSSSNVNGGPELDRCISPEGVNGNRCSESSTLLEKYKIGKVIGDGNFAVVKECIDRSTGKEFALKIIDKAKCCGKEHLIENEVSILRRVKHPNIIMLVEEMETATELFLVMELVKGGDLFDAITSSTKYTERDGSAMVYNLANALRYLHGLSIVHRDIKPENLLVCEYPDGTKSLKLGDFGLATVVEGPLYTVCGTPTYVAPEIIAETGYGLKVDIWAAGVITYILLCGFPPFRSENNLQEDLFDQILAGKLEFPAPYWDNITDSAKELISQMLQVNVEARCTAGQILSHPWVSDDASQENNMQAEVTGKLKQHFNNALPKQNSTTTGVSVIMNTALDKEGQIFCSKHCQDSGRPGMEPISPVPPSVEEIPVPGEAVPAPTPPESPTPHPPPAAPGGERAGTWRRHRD", "conditions": "at 0.1 µM", "units": {"inhibition": "%"}, "values": [{"molecule": "O=C(Nc1n[nH]c2cc(-c3ccccc3)ccc12)C1CC1", "inhibition": 0.55}, {"molecule": "Cc1ccc(C(=O)NC2CCC2)cc1-c1ccc(C(=O)NCC2CC2)cc1", "inhibition": 0.61}, {"molecule": "O=C(Nc1n[nH]c2cc(-c3cc(F)ccc3F)ccc12)C1CC1", "inhibition": 1.87}, {"molecule": "CNC(=O)c1cncc(/C=C/c2c(C)cccc2C)c1", "inhibition": -0.24}, {"molecule": "O=C(Nc1n[nH]c2nc(-c3ccc(O)cc3)c(Br)cc12)C1CC1", "inhibition": 0.9}, {"molecule": "NS(=O)(=O)c1ccc(N/N=C2\\C(=O)Nc3ccc(-c4cnco4)cc32)cc1", "inhibition": -5.27}, {"molecule": "Fc1ccc(-c2ncn(CCCN3CCOCC3)c2-c2ccncc2)cc1", "inhibition": -1.56}, {"molecule": "C[C@@H](Oc1cc(-n2cnc3ccc(OCC4CCN(C)CC4)cc32)sc1C(N)=O)c1ccccc1Cl", "inhibition": 0.87}, {"molecule": "CCc1ccc(Oc2nccc(-c3c(-c4ccc(F)cc4)ncn3C3CCNCC3)n2)cc1", "inhibition": -0.57}, {"molecule": "COc1cccc(/C=N/Nc2ncnc3c2cnn3-c2cccc(OC)c2)c1", "inhibition": -0.11}, {"molecule": "COc1ccc2cc(-c3c(-c4ccncc4)nc(-c4ccc(S(C)(=O)=O)cc4C)n3C)ccc2c1", "inhibition": 0.26}, {"molecule": "CS(=O)(=O)CCNCc1ccc(-c2ccc3ncnc(Nc4ccc(OCc5ccccc5)c(Br)c4)c3c2)o1", "inhibition": -2.49}, {"molecule": "Fc1ccc(-c2ncn(C3CCNCC3)c2-c2ccnc(Oc3ccc(Oc4ccccc4)cc3)n2)cc1", "inhibition": -0.37}, {"molecule": "O=C1Nc2ccc(I)cc2C1=Cc1cc(Br)c(O)c(Br)c1", "inhibition": 0.92}, {"molecule": "COc1cc(Nc2ncc3c(C)nc(-c4cccc(Oc5ccccc5)c4)n3n2)cc(OC)c1OC", "inhibition": 0.71}, {"molecule": "CN1CCN(CCCNc2nc3ccc(Oc4ccc(NC(=O)Nc5cc(C(F)(F)F)ccc5F)cc4)cc3[nH]2)CC1", "inhibition": -6.99}, {"molecule": "COc1cc(Nc2ncc(-c3ccccc3)o2)cc(OC)c1OC", "inhibition": -1.54}, {"molecule": "COc1ccc(C2=C(N3CCc4ccccc43)C(=O)NC2=O)cc1", "inhibition": 2.43}, {"molecule": "Cc1ccc(C(=O)NC(C)C)cc1-c1ccc(C(=O)NCC2CC2)cc1", "inhibition": -3.07}, {"molecule": "NC(=O)c1cc(-c2ccc(F)cc2)cc(-c2ccncc2)c1N", "inhibition": -0.12}, {"molecule": "Clc1ccc(CNc2nccc(-c3cnn4ncccc34)n2)cc1", "inhibition": -0.21}, {"molecule": "O=C1Nc2ccccc2/C1=C/Nc1ccc(-n2cncn2)cc1", "inhibition": 1.71}, {"molecule": "Fc1ccc(-c2ncn(C3CCNCC3)c2-c2ccnc(Oc3ccc(F)c(F)c3)n2)cc1", "inhibition": -3.27}, {"molecule": "CN(c1ccc(NC(=O)Nc2c(Cl)cccc2Cl)cc1)c1ccnc(Nc2cccc(CS(C)(=O)=O)c2)n1", "inhibition": 3.64}, {"molecule": "NC(=O)Cc1ccccc1Oc1nccc(-c2c(-c3ccc(F)cc3)ncn2C2CCNCC2)n1", "inhibition": 0.97}, {"molecule": "CN(C)CCOc1ccc(-c2cc(-c3ccc4c(c3)CCC4=NO)c(-c3ccncc3)o2)cc1", "inhibition": -2.52}, {"molecule": "CN(C)c1ccc2c(c1)/C(=C/Nc1ccc(S(N)(=O)=O)cc1)C(=O)N2", "inhibition": 1.9}, {"molecule": "COc1cc(C)c(N(C)C(=O)CN(C)C)cc1Nc1nc(Nc2cccc(F)c2C(N)=O)c2cc[nH]c2n1", "inhibition": -2.4}, {"molecule": "O=C(NCC1CC1)c1ccc(-c2cccc(C(=O)NC3CC3)c2)cc1", "inhibition": 1.31}, {"molecule": "COc1cc(N2CCN(C(C)C)CC2)ccc1Nc1nc(Nc2ccc(F)cc2C(=O)NC[C@@H](O)CO)c2cc[nH]c2n1", "inhibition": 2.24}, {"molecule": "NC(=O)c1ccc(Oc2nccc(-c3c(-c4ccc(F)cc4)ncn3C3CCNCC3)n2)cc1", "inhibition": 0.57}, {"molecule": "COc1cc2ncn(-c3cc(OCCc4ccccc4)c(C(N)=O)s3)c2cc1OC", "inhibition": 0.43}, {"molecule": "CCc1cccc(CC)c1/C=C/c1cncc(C(=O)NC)c1", "inhibition": 1.1}, {"molecule": "COc1ccc2cc(-c3c(-c4ccncc4)nc(-c4ccc([S+](C)[O-])cc4C)n3C)ccc2c1", "note": "(stereo not drawn)", "inhibition": -1.12}]}, {"target": "T1, Serine/threonine-protein kinase DCLK2 (Homo sapiens)", "conditions": "at 1 µM", "units": {"inhibition": "%"}, "values": [{"molecule": "O=C(Nc1n[nH]c2cc(-c3ccccc3)ccc12)C1CC1", "inhibition": 1.05}, {"molecule": "Cc1ccc(C(=O)NC2CCC2)cc1-c1ccc(C(=O)NCC2CC2)cc1", "inhibition": 4.16}, {"molecule": "O=C(Nc1n[nH]c2cc(-c3cc(F)ccc3F)ccc12)C1CC1", "inhibition": 0.55}, {"molecule": "CNC(=O)c1cncc(/C=C/c2c(C)cccc2C)c1", "inhibition": -2.53}, {"molecule": "O=C(Nc1n[nH]c2nc(-c3ccc(O)cc3)c(Br)cc12)C1CC1", "inhibition": 3.55}, {"molecule": "NS(=O)(=O)c1ccc(N/N=C2\\C(=O)Nc3ccc(-c4cnco4)cc32)cc1", "inhibition": -2.47}, {"molecule": "Fc1ccc(-c2ncn(CCCN3CCOCC3)c2-c2ccncc2)cc1", "inhibition": 5.36}, {"molecule": "C[C@@H](Oc1cc(-n2cnc3ccc(OCC4CCN(C)CC4)cc32)sc1C(N)=O)c1ccccc1Cl", "inhibition": 4.91}, {"molecule": "CCc1ccc(Oc2nccc(-c3c(-c4ccc(F)cc4)ncn3C3CCNCC3)n2)cc1", "inhibition": 1.55}, {"molecule": "COc1cccc(/C=N/Nc2ncnc3c2cnn3-c2cccc(OC)c2)c1", "inhibition": 1.93}, {"molecule": "COc1ccc2cc(-c3c(-c4ccncc4)nc(-c4ccc(S(C)(=O)=O)cc4C)n3C)ccc2c1", "inhibition": -1.72}, {"molecule": "CS(=O)(=O)CCNCc1ccc(-c2ccc3ncnc(Nc4ccc(OCc5ccccc5)c(Br)c4)c3c2)o1", "inhibition": -1.71}, {"molecule": "Fc1ccc(-c2ncn(C3CCNCC3)c2-c2ccnc(Oc3ccc(Oc4ccccc4)cc3)n2)cc1", "inhibition": 2.31}, {"molecule": "O=C1Nc2ccc(I)cc2C1=Cc1cc(Br)c(O)c(Br)c1", "inhibition": 1.91}, {"molecule": "COc1cc(Nc2ncc3c(C)nc(-c4cccc(Oc5ccccc5)c4)n3n2)cc(OC)c1OC", "inhibition": 0.09}, {"molecule": "CN1CCN(CCCNc2nc3ccc(Oc4ccc(NC(=O)Nc5cc(C(F)(F)F)ccc5F)cc4)cc3[nH]2)CC1", "inhibition": -0.8}, {"molecule": "COc1cc(Nc2ncc(-c3ccccc3)o2)cc(OC)c1OC", "inhibition": 1.6}, {"molecule": "COc1ccc(C2=C(N3CCc4ccccc43)C(=O)NC2=O)cc1", "inhibition": 0.92}, {"molecule": "Cc1ccc(C(=O)NC(C)C)cc1-c1ccc(C(=O)NCC2CC2)cc1", "inhibition": -1.07}, {"molecule": "NC(=O)c1cc(-c2ccc(F)cc2)cc(-c2ccncc2)c1N", "inhibition": -0.85}, {"molecule": "Clc1ccc(CNc2nccc(-c3cnn4ncccc34)n2)cc1", "inhibition": -0.19}, {"molecule": "O=C1Nc2ccccc2/C1=C/Nc1ccc(-n2cncn2)cc1", "inhibition": -2.02}, {"molecule": "Fc1ccc(-c2ncn(C3CCNCC3)c2-c2ccnc(Oc3ccc(F)c(F)c3)n2)cc1", "inhibition": -1.37}, {"molecule": "CN(c1ccc(NC(=O)Nc2c(Cl)cccc2Cl)cc1)c1ccnc(Nc2cccc(CS(C)(=O)=O)c2)n1", "inhibition": 4.12}, {"molecule": "NC(=O)Cc1ccccc1Oc1nccc(-c2c(-c3ccc(F)cc3)ncn2C2CCNCC2)n1", "inhibition": 0.45}, {"molecule": "CN(C)CCOc1ccc(-c2cc(-c3ccc4c(c3)CCC4=NO)c(-c3ccncc3)o2)cc1", "inhibition": -1.37}, {"molecule": "CN(C)c1ccc2c(c1)/C(=C/Nc1ccc(S(N)(=O)=O)cc1)C(=O)N2", "inhibition": 5.58}, {"molecule": "COc1cc(C)c(N(C)C(=O)CN(C)C)cc1Nc1nc(Nc2cccc(F)c2C(N)=O)c2cc[nH]c2n1", "inhibition": -3.85}, {"molecule": "O=C(NCC1CC1)c1ccc(-c2cccc(C(=O)NC3CC3)c2)cc1", "inhibition": -0.41}, {"molecule": "COc1cc(N2CCN(C(C)C)CC2)ccc1Nc1nc(Nc2ccc(F)cc2C(=O)NC[C@@H](O)CO)c2cc[nH]c2n1", "inhibition": -4.14}, {"molecule": "NC(=O)c1ccc(Oc2nccc(-c3c(-c4ccc(F)cc4)ncn3C3CCNCC3)n2)cc1", "inhibition": 1.94}, {"molecule": "COc1cc2ncn(-c3cc(OCCc4ccccc4)c(C(N)=O)s3)c2cc1OC", "inhibition": 0.05}, {"molecule": "CCc1cccc(CC)c1/C=C/c1cncc(C(=O)NC)c1", "inhibition": 1.19}, {"molecule": "COc1ccc2cc(-c3c(-c4ccncc4)nc(-c4ccc([S+](C)[O-])cc4C)n3C)ccc2c1", "note": "(stereo not drawn)", "inhibition": 5.6}]}]}
